Screening results deposited in PubChem BioAssay by National Center for Advancing Translational Sciences (NCATS).
NTMT1 inh – NTMT1 methyltransferase inhibition; Q9BV86; Potency, µM (doses to about 114 µM), for the others: at the highest dose activity change, negative = inhibition, actives largely listed as inhibitors; NTMT1 MTase-Glo SAH luminescence, purified enzyme; 59,000 tested, 2.5% active;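 note: potency is the fitted concentration of half-maximal effect; plate controls were DMSO vehicle for no effect and no enzyme for full effect; nearly all actives have a fitted effect of over 65% in size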
GPR32 ag – activates human resolvin D1 receptor GPR32 | CHO-K1 GPR32 beta-arrestin PathHunter luminescence, 90 min; zero percent set by DMSO-only wells | 48,000 tested, 2.5% active | activation, % at 76.9 µM | AID 1346428;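 active = activation of at least 60% and not above a set upper limit, about 1 call in 100 departs from these limits; inconclusive = activation of 40% to 60%, or above that upper limit; inactive = activation under 40%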; note: 0% is about no effect
Target sequence (O75388 whole entry, looked up): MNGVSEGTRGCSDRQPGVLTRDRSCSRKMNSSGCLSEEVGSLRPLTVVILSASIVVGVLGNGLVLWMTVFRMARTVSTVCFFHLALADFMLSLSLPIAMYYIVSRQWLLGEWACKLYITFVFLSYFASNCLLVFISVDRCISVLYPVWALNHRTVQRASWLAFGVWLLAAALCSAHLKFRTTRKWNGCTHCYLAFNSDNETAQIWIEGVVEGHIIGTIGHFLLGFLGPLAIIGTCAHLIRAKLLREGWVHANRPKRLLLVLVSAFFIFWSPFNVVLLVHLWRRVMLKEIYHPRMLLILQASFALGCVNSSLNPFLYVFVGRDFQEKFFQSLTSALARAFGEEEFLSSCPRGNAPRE
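Beta-arrestin recruitment read-out: luminescence from complemented beta-Gal in CHO-K1 GPR32 PathHunter cells, measured 1 h after detection reagent at ambient temperature following 90 min compound exposure at 37 °C; DMSO served as basal (EC0) control.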
FH mod – Identification of activators of human fumarate hydratase by quantitative high-throughput screening. Fumarate hydratase, mitochondrial (Homo sapiens), P07954. Potency, µM (highest dose often 79.9 µM), for the others: top-dose activity change, negative = inhibition, actives largely listed as inhibitors. 54,000 tested, 0.22% active. FH coupled MDH/diaphorase resazurin fluorescence, 15 min; note: potency is the fitted concentration of half-maximal effect; % is set by controls: 0 for no effect and ±100 for the full control effect; the screen sought activators but most active calls are inhibition curves; nearly all actives have a fitted effect of over 45% in size
SKOV3 invasion – ovarian cancer metastasis inhibition, 3D TME model; SKOV3ip1-GFP adhesion/invasion on 3D omental model, fluorescence; Potency, µM (series often up to 45.8 µM), for the others: at the highest dose activity change, negative = inhibition, actives largely listed as inhibitors; 46,000 tested, 0.1% active;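 note: potency is the fitted concentration of half-maximal effect; plate controls were DMSO wells for no effect and tomatine positive control wells for full effect; nearly all actives have a fitted effect of over 65% in size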
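qHTS, 4-pt dose (0.36-46 umol/L); SKOV3ip1-GFP, 1,200 cells/well, no FBS; primary omental fibroblast/mesothelial co-culture 48 h pre-grown; 2 h RT + 16 h 37 C; PBS wash, 4% PFA; GFP count 488/509 nm.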
Sfp qHTS opt – inhibits purified B. subtilis Sfp PPTase. shares compounds with NTMT1 inh. purified Sfp PPTase enzyme activity, qHTS. Potency, µM (highest dose often 114 µM), for the others: at the top dose activity change, negative = inhibition, most hits filed as inhibitors. 230 tested, 78% active
Bsub HM489 growth – reduces growth of B. subtilis HM489 strain | Potency, µM (top dose mostly 114 µM), without a hit: top-dose activity change, negative = inhibition, most hits filed as inhibitors | AID 540353 | 220 tested, 50% active | shares compounds with NTMT1 inh | B. subtilis HM489 (acpS-) growth, BacTiter-Glo, 5 h
Sfp PPTase gel – inhibits B. subtilis Sfp PPTase in gel assay; shares compounds with NTMT1 inh; purified Sfp PPTase, gel-based product detection; Potency, µM (highest dose often 250 µM), without a hit: at the top dose activity change, negative = inhibition, hits mostly inhibitors; 220 tested, 54% active
Sfp inh gel – confirmation of Bacillus subtilis Sfp PPTase inhibitors; shares compounds with NTMT1 inh; purified Sfp PPTase, gel-based product detection; Potency, µM (doses to about 250 µM), without a hit: at the top dose activity change, negative = inhibition, most hits filed as inhibitors; 45 tested, 90% active; AID 602362
Sfp SAR2 – Sfp phosphopantetheinyl transferase inhibition, SAR round 2; Potency, µM (titrated, usually from 57.1 µM), inactives show top-dose activity change, negative = inhibition, usual class: inhibitors; purified Sfp enzyme, PPTase activity, qHTS; 230 tested, 87% active; shares compounds with NTMT1 inh; AID 602370
hGST ctr – counter-screen for Sfp PPTase inhibitors: hGST A1-1 inhibition; hGST A1-1 enzyme activity counter-screen, qHTS; shares compounds with NTMT1 inh; Potency, µM (doses to about 114 µM), inactives show at the top dose activity change, negative = inhibition, usual class: inhibitors; 55 tested, under 10 active
USP2a K63 – USP2a inhibition confirmed on K63 diubiquitin | shares compounds with NTMT1 inh | USP2 cleavage of DiUb K63-3IQF, fluorescence kinetic | Potency, µM (highest dose often 57.5 µM), for the others: at the top dose activity change, negative = inhibition, most hits filed as inhibitors | 30 tested, 80% active | AID 652172
Casp6 inh – inhibits human caspase-6 in USP2a selectivity assay. shares compounds with NTMT1 inh. Caspase 6 enzyme, Caspase-Glo 6 luminescence. activity change, negative = inhibition, % at 46.1 µM. 30 tested, under 10 active. AID 652277
HSD17B4 inh – inhibits human HSD17B4, off-target for HPGD inhibitors. Potency, µM (doses to about 57.1 µM), without a hit: at the highest dose activity change, negative = inhibition, hits mostly inhibitors. purified HSD17B4, estradiol/NAD+, NADH fluorescence. 230 tested, 10% active. shares compounds with NTMT1 inh
ALDH1A1 inh – inhibits human ALDH1A1, off-target for HPGD inhibitors; Potency, µM (series often up to 57.1 µM), for inactives: at the highest dose activity change, negative = inhibition, hits mostly inhibitors; recombinant ALDH1A1, NADH fluorescence, propionaldehyde/NAD+; 230 tested, 93% active; shares compounds with NTMT1 inh
NNMT inh – human NNMT inhibition, NTMT1 counter-screen. shares compounds with NTMT1 inh. Potency, µM (doses to about 57.1 µM), for inactives: top-dose activity, negative = inhibition, usual class: inhibitors. 120 tested, 10% active. NNMT MTase-Glo luminescence, SAH detection
Target sequence (P40261 whole entry, looked up): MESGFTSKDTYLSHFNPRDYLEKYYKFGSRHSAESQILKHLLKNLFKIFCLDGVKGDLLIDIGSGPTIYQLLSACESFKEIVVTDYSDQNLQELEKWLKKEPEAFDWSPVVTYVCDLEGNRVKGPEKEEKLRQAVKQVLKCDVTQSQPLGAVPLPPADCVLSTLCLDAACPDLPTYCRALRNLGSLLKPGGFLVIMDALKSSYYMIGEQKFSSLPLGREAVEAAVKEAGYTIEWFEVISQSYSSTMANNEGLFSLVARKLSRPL
Active calls of the source: *; i = inactive; ? = inconclusive; nt = no result given; ! = repeats disagree; [ ] = remark or other dose. Compounds with a hit are over-represented: about 3.9% of the library has one in this group of screens. Unless noted, calls come from the whole dose curve; as a rule, active = well fitted curve in the direction sought with a large enough effect; inconclusive = small, poorly fitted or top-dose-only effect, or another doubt; inactive = no such curve, though single readings can be large; an effect the other way counts as inactive or inconclusive.

SMILES	NTMT1 inh	GPR32 ag	FH mod	SKOV3 invasion	others
O=C1CCc2cc(S(=O)(=O)Nc3ccc(Cl)c(Cl)c3)ccc2N1	-16.6%	nt	nt	nt
Cc1ccc(S(=O)(=O)Nc2cnccc2C(=O)Nc2nc(-c3ccc(-c4ccccc4)cc3)cs2)cc1	11.8%	nt	nt	nt	USP2a K63=1.72µM*;Casp6 inh=-22.2
O=C(Nc1ccc(S(=O)(=O)Nc2nccs2)cc1)c1cc(-c2ccccc2)nc2ccccc12	-18.6%	nt	?	nt	USP2a K63=1.72µM*;Casp6 inh=-1.8
COc1cc(C(=O)N2CCC(N3CCN(C)CC3)CC2)ccc1Nc1ncc2c(n1)N(C)c1ccccc1C(=O)N2C	-13.7%	nt	11.3%	10.8%
CC(C)C(C#N)O[C@@H]1O[C@H](CO[C@@H]2O[C@@H](C)[C@H](O)[C@@H](O)[C@H]2O)[C@@H](O)[C@H](O)[C@H]1O (some centres not stated)	4.6%[29.8 µM]	nt	9.0%[53.3 µM]	nt
COc1ccnc(NC(=S)N2CCN(c3cccc(Cl)c3Cl)CC2)c1	?	nt	nt	nt	Sfp qHTS opt=5.91µM*;Bsub HM489 growth=5.91µM*;Sfp PPTase gel=7.94µM*;Sfp inh gel=?;Sfp SAR2=1.02µM*;hGST ctr=-0.5%;HSD17B4 inh=0.2%;ALDH1A1 inh=3.83µM*
Cc1cccc(CNc2ncnc3ccc(-c4cccnc4)cc23)c1	-10.2%	nt	nt	nt
CCCC1(CCC)CCC2(CCN(CCCN(CC)CC)C2)CC1	22.4µM*	nt	0.2%	nt	NNMT inh=-15.1%
CC(=O)Nc1ccc(S(=O)(=O)Nc2nccs2)cc1	28.5%	nt	nt	nt	USP2a K63=-1.3%;Casp6 inh=-28.0
COc1ccc2cc3cc(C(=O)N4CCN(c5cccc(C(F)(F)F)c5)CC4)sc3nc2c1	5.6%	4.1	4.7%	10.7%
COc1ccnc(NC(=S)N2CCN(c3cccc(C(F)(F)F)n3)CC2)c1	?	nt	nt	nt	Sfp qHTS opt=46.9µM*;Bsub HM489 growth=-15.1%;Sfp PPTase gel=?;Sfp SAR2=5.76µM*;HSD17B4 inh=23.8%;ALDH1A1 inh=8.57µM*
NC(=NCCCCCCN=C(N)/N=C(\N)Nc1ccc(Cl)cc1)/N=C(\N)Nc1ccc(Cl)cc1	25.1µM*!	86.5*	32.0%	nt	NNMT inh=?
COc1ccc(C2Nc3ccccc3C(=O)N2Cc2ccccc2)cc1COc1cccc(C(F)(F)F)c1 (configuration not stated)	3.0%[57.5 µM]	nt	nt	nt
Cn1ccc2cc(-c3ccc4ncnc(NCc5ccc6c(c5)OCO6)c4c3)ccc21	9.5%	nt	nt	nt
COc1c(C)c(C(=O)c2ccc(N)c(C(=O)O)c2)n2ccccc12	-11.8%[57.5 µM]	nt	-22.6%	nt	NNMT inh=-12.5%
CC[C@@H](O)C[C@@H]1C(C)=C[C@@H]2CCCC[C@@H]2[C@@]1(C)C(=O)O	0.8%[57.5 µM]	nt	10.1%	nt
COc1cccc(NC(=S)N2CCN(c3ccc(C(F)(F)F)cc3[N+](=O)[O-])CC2)n1	?	nt	nt	nt	Sfp qHTS opt=?;Bsub HM489 growth=?;Sfp PPTase gel=31.6µM*;Sfp SAR2=1.45µM*;HSD17B4 inh=-14.4%;ALDH1A1 inh=1.52µM*
CCN(CCO)CCCOc1ccc2c(Nc3cc(CC(=O)Nc4cccc(F)c4)[nH]n3)ncnc2c1	?	nt	?	7.3%
Cc1ccc(S(=O)(=O)Nc2cnccc2C(=O)Nc2nc(-c3cccc(C)c3)cs2)cc1	nt	nt	nt	nt	USP2a K63=1.93µM*;Casp6 inh=-14.0
COc1cccc(NC(=S)N2CCN(c3cccc(C(F)(F)F)n3)CC2)n1	?	nt	nt	nt	Sfp qHTS opt=?;Bsub HM489 growth=?;Sfp PPTase gel=4.5%;Sfp SAR2=?;HSD17B4 inh=-4.8%;ALDH1A1 inh=4.82µM*
Cc1cc(C)c2c(N)c(C(=O)NCc3ccc(Cl)cc3)sc2n1	-10.4%[57.5 µM]	nt	-6.7%	nt	NNMT inh=-7.6%
O=C(COc1ccccc1Cl)Nc1ccc2oc(-c3ccccc3F)nc2c1	17.3%	-7.6	-0.4%	i
O=C(Nc1ccc(-c2cccnc2)nc1)c1cccs1	-1.5%	nt	nt	nt
